Experimental data as given in PubChem BioAssay (NCI).
The panel holds about 83,000 compounds, 20% with a hit somewhere; the sample as a whole holds those more often.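 Single-concentration screen, 48 h exposure, 96-well plates. Endpoint: percent growth. Below 10 = active.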 Calls of active or inactive are those of the source.

These compounds were tested on HS 578T breast (assay: NCI-60 one-dose screen, 48 h (100 = growth as untreated, 0 = no growth, -100 = all killed)). Details: 10 µM unless noted.
Protocol: Growth inhibition of the HS 578T human tumor cell line is measured as a screen for anti-cancer activity. Cells are grown in 96 well plates and exposed to the test compound for 48 hours. Compounds are tested at a single concentration, which is 10^-5 M for most compounds. The reported endpoint is percent growth (GI% or GIPRCNT), where numbers from 0 - 100% represent growth inhibition, and numbers from -100% - 0 represent cell death. For example, a value of 40 represents 60% growth inhibition. A value of 0 means no net growth occurred over the course of the experiment. A value of -40 indicates 40% of cells at the beginning of the experiment died by the end of the experiment. A value of -100 means all cells are dead at the end of the experiment.
NCI-60 Human Tumor Cell Lines Screen was performed using the standard one-dose NCI protocol, which is described in more detail at https://dtp.cancer.gov/discovery_development/nci-60/default.htm.
Compounds with GIPRCNT values below 10 were considered active. Activity score was based on GIPRCNT using the following formula: […]
Score is 0 for GIPRCNT values of 100 or above, 50 for GIPRCNT values of 0, and 100 for GIPRCNT values of -100.

| Compound | growth |
| --- | --- |
| C#Cc1cccc(Nc2nc(Cl)nc3cc(NC(=O)CCl)ccc23)c1 | -14% (active) |
| c1ccc2c(-c3cnn4cc(-c5ccc(N6CCNCC6)cc5)cnc34)ccnc2c1 | -68.7% (active) |
| O=c1ccc2c(ccc3ncccc32)o1 | 108% (inactive) |
| Nc1n[nH]c2cccc(C#Cc3cccc(C(=O)Nc4ccc(Cl)c(C(F)(F)F)c4)c3)c12 | 53.3% (inactive) |
| C=CCNc1ccc2c3c(cccc13)C(=O)N(CC=C)C2=O | 91.6% (inactive) |
| O=C(/C=C/c1cccc([N+](=O)[O-])c1)c1ccc(Nc2nc(Nc3ccc(F)cc3)nc(Nc3ccc(Cl)cc3)n2)cc1 | 106% (inactive) |
| COC(=O)c1cc(-c2ccc(OC)c(OC)c2)[nH]c1N/N=C/c1c(Cl)cccc1Cl | 14.3% (inactive) |
| CCN1C(=O)N(CC)C2C1NN=c1s/c(=C3\C(=O)N(C)c4ccccc43)c(=O)n12 (stereo not given) | 14.2% (inactive) |
| O=C1/C(=C/c2cccc(Br)c2)COc2ccc(O)c(O)c21 | 13.5% (inactive) |
| Clc1nc(N2CCC[N+]3(CC2)CC[N+]2(CCCNCC2)CC3)nc(N2CCC[N+]3(CC2)CC[N+]2(CCCNCC2)CC3)n1 (stereo not given) | 98.3% (inactive) |
| CCOC(=O)CC1CSC(N/N=C/c2ccc(O)cc2)=N1 (stereo not given) | 104% (inactive) |
| Cc1[nH]c(C(=O)Nc2ccc(C(N)=O)cc2OC(C)C)c(Cl)c1Cl | 88.7% (inactive) |
| CC(Cc1cccc2ccccc12)C(N)=O (stereo not given) | 99.2% (inactive) |
| CCCC[N+]1(C)CCN=C1Cc1ccccc1 (stereo not given) | 97.7% (inactive) |
| Nc1ncc(-c2ccc3ncnc(N4CCc5cc(F)c(Cl)cc54)c3c2)cc1C=O | -18.9% (active) |
| Nc1c(C(=O)c2ccc(Cl)cc2)sc(Nc2ccccc2)c1-c1nc2ccccc2s1 | 32.4% (inactive) |
| CN1CCN(Cc2ccc(NC(=O)c3cncc(C#Cc4cnc(N)c5ncccc45)c3)cc2Cl)CC1 | 80.1% (inactive) |
| COc1ccc(-c2cc(-c3ccc(N(C)C)cc3)nc(NC(=O)c3cccnc3)n2)cc1 | 104% (inactive) |
| CCN(CC)CCCC(Nc1c2ccc(Cl)cc2nc2ccc(OC)cc12)c1ccncc1 (stereo not given) | 97.5% (inactive) |
| CCCCCCC/C=N/NC(=O)c1ccc(-n2cc(-c3ccccc3)nn2)cc1 | 91.3% (inactive) |

| Compound | growth |
| --- | --- |
| CC1=NC(=S)NC(c2ccccc2)/C1=C1/CC(c2ccccc2O)NN1 (stereo not given) | 108% (inactive) |
| COc1ccc(Nc2nccc(Nc3ccc4[nH]ncc4c3)n2)cc1 | 46.7% (inactive) |
| CC(=O)[C@H]1CC[C@]2(C)[C@@H]1CC[C@@H]1[C@@]3(C)C/C(=C/c4cccnc4)C(=O)C(C)(C)[C@@H]3CC[C@]12C | 94.2% (inactive) |
| O=C(/C=C/c1ccco1)Nc1ncc(Cc2ccc(F)cc2)s1 | 11.3% (inactive) |
| Fc1ccc(/C=C/c2cc(/C=C/c3ccc(F)cc3)n(-c3cc(F)cc(F)c3)n2)cc1 | 114% (inactive) |
| C=C(c1ccc(C(=O)O)c(F)c1)c1cc2c(cc1C)C(C)(C)C=CC2(C)C | 61.9% (inactive) |
| O=C(Nc1ncc(Cc2ccc(Cl)cc2)s1)C1=NCCCCN1 | 109% (inactive) |
| O=C(CSc1nnc(-c2cc(-c3ccc(Cl)cc3)nc3ccccc23)n1-c1ccccc1)Nc1ccc(Cl)cc1 | 109% (inactive) |
| Cn1cc(-c2ccc3occ(-c4cccc(-c5ccncc5)c4)c3n2)cn1 | -10.7% (active) |
| CCNCCNc1c(C)c(-c2ccc(C(F)(F)F)cc2)c(C#N)c2nc3ccccc3n12 | 90.8% (inactive) |
| COC(=O)[C@H](C)NC(=O)c1ccc(NC(=O)c2[nH]c(C)c(Cl)c2Cl)c(OCCN)c1 | 101% (inactive) |
| CCn1c2ccccc2c2cc(C(O)c3cccc4ncccc34)ccc21 (stereo not given) | 21.3% (inactive) |
| COc1ccc(S(=O)(=O)Oc2ccc(-c3sc4cc(OS(=O)(=O)c5ccc(OC)cc5)ccc4c3C(=O)c3ccc(OCCN4CCCCC4)cc3)cc2)cc1 | 107% (inactive) |
| COc1cc(-c2c(-c3ccccc3)c[nH]c2C(=O)NCCCO)c(OC)c2c1OCO2 | 92.9% (inactive) |
| COc1cc(/C=C/c2cc(/C=C/c3ccc(O)c(OC)c3)n(C(=O)Nc3ccc(C)cc3C)n2)ccc1O | -15% (active) |
| CO[C@H]1CC(c2ccc[nH]2)=N[C@]12O[C@@H](C)C[C@@H]1CCCCCCCc3ccc([nH]3)[C@H]12 | 29.2% (inactive) |
| c1ccc(Cn2cc3c(c2)-c2nc(Nc4ccccc4)ncc2CC3)cc1 | 68.9% [100 µM] (inactive) |
| O=C1NC(=O)C(=Cc2cc(-c3ccc(Cl)cc3)n(-c3ccccc3)n2)C(=O)N1 | 95.5% (inactive) |
| CCCCCCCCOC(=O)c1c(C)[nH]c(/C=C2\N=C(c3ccc[nH]3)C=C2OC)c1C | -27.8% (active) |
| CN(C)CCOc1nc2c3cc([N+](=O)[O-])ccc3nn2c2ccccc12 | 69.8% (inactive) |
